Data reported in ChEMBL document CHEMBL4513216, “Probing the Open Global Health Chemical Diversity Library for Multistage-Active Starting Points for Next-Generation Antimalarials” (ACS Infect Dis, 2020).
About 2,700 (4%) of roughly 68,000 compounds showed an effect of 50% or more. The list comes from a sample in which strong results are over-represented; it also holds similar structures and randomly drawn compounds.

The compounds below were run on Plasmodium berghei (assay: Screen against P. berghei liver stage (PbLuc), transformed with Luciferase, at 2uM). Conditions: tested at 2 uM.
Type: functional, HepG2
For `COC(=O)CCNC(=O)c1ccc(OCc2ccccc2)nc1`, the INHIBITION was -45.68%. In the case of `Cc1ccc(-c2noc([C@H](N)CC(C)C)n2)nn1`, the INHIBITION is reported as 24.55%. Work on `CCn1ncc2c1C(COC)N(C(=O)c1cccs1)CC2` (configuration not stated) yielded an INHIBITION of -23.14%. Compound `Cc1cnn(C2CN(CCOc3ccc(C#N)cc3)C2)c1` has an INHIBITION of -22.06%. Compound `Cc1cccc(COC[C@H]2CC[C@H]3[C@H](CCN3Cc3ccco3)O2)n1` has an INHIBITION of -22.82%. For `c1ccc(CN2Cc3ccnn3CC(COCc3cccnc3)C2)nc1` (configuration not stated), the INHIBITION was 50.32%. For `O=C(Cc1cccs1)NCC1COCc2c(-c3ccoc3)nnn2C1` (configuration not stated), the INHIBITION was 24.34%. `COCCc1noc(CN2CC(n3nc(C)cc3C)C2)n1` gave an INHIBITION of 65.39%. `COc1c(CNCCNC(=O)c2ccccc2F)c(C)nn1C` gave an INHIBITION of 67.69%. Work on `CCOC(=O)C1CCN(Cc2csc(-c3ccc(C)o3)n2)CC1` yielded an INHIBITION of -0.76%. With `Cc1cc(C2CCNCC2)nc(-c2ccsc2)n1` the INHIBITION was 24.98%. `CCN(CC)C1(Cc2cc(COC)on2)COC1` gave an INHIBITION of 52.36%. Work on `CC(C)NC(=O)N1Cc2nccn2CC(CN2CCCC2)C1` (configuration not stated) yielded an INHIBITION of 2.5%. `CCCNC(=O)CNc1cc(C#N)ccc1OCC` was tested, and the INHIBITION was -19.76%. Compound `Cc1nc(C(=O)N2CCCCC2c2ccc(CN(C)C)cc2)c(C)o1` (configuration not stated) has an INHIBITION of 46.21%. `O=C(C1CCCC1)N1CCC2(CC1)COCCN2CC1CC1` was tested, and the INHIBITION was -11.91%. `COc1cc(N2CC[C@@H](O)[C@@H]2Cc2ccccc2)ncn1` was tested, and the INHIBITION was -30.57%. Compound `O=C1NCCCCC1Sc1nnc(N2CCCC2)n1C1CC1` (configuration not stated) has an INHIBITION of -20.55%. `COc1ccc(NC(=O)CN2CCCCC2C2OCCO2)cc1` (configuration not stated) showed an INHIBITION of -13.68%. `COc1cc(N2C[C@@H](C)[C@](O)(C3CC3)C2)ncn1` showed an INHIBITION of 18.38%. `CC(=O)N[C@@H]1CN(C2CCN(c3cccc(C)c3C)CC2)C[C@H]1C(C)C` showed an INHIBITION of 29.13%. `O=C(c1ccc(F)c(F)c1)N1CCC[C@]2(C[C@@H](OCC3CC3)CO2)C1` was tested, and the INHIBITION was 13.04%. `COc1ccc(C[C@H]2CNCC[C@@H]2OC)cc1` was tested, and the INHIBITION was 18.65%. With `CC(NC(=O)Nc1ccc(F)c(F)c1)c1nc[nH]n1` (configuration not stated) the INHIBITION was -5.51%. In the case of `CCc1nn(C)c2[nH]nc(NC(=O)c3cccnc3NC(C)C)c12`, the INHIBITION is reported as 54.87%. `O=C(Nc1ccc2ncccc2c1)C1CC(=O)N(Cc2ccccn2)C1` (configuration not stated) gave an INHIBITION of -6.89%. In the case of `Cc1ccc(N2CCC(N3C[C@@H](CN(C)C)[C@@H](CO)C3)CC2)cc1`, the INHIBITION is reported as 27.85%. With `Cc1cc(C)c2cc(C(=O)N3CCNC(=O)C3)[nH]c2c1` the INHIBITION was 19.48%. Compound `CC(C)C(=O)N1CCC2(CCCN(CCOc3ccccc3)C2)C1` (configuration not stated) has an INHIBITION of 21.89%. `Cc1ccc(CN(CCCn2ccnc2)Cc2ccccc2O)s1` showed an INHIBITION of -43.99%. Compound `CC(C)OCCn1nnnc1Cc1ccc(Br)cc1` has an INHIBITION of -21.99%. Work on `O=C(C1CCCO1)N1CCC(n2cc(-c3ccc(F)cc3)nn2)CC1` (configuration not stated) yielded an INHIBITION of 31.51%. For `CN(C)C(=O)C1CCC2(CCN(Cc3ccc4ccccc4n3)CC2)O1` (configuration not stated), the INHIBITION was 23.26%. In the case of `COCCCN1CCN([C@@H]2c3ccccc3C3(CCNCC3)[C@H]2O)CC1`, the INHIBITION is reported as -13.79%. `CN(Cc1n[nH]c2c1CCCC2)c1nc(C2CC2)nc2c1CCNCC2` gave an INHIBITION of 14.55%. `CN(Cc1ccc(Cl)s1)C(=O)COc1cccc(C(N)=O)c1` gave an INHIBITION of 34.61%. `COc1ccc2[nH]cc(CCNC(=O)C3CCCN(C(C)=O)C3)c2c1` (configuration not stated) was tested, and the INHIBITION was 13.65%. In the case of `Cc1cc(CC(C)NC(=O)Cc2cc(F)ccc2C)[nH]n1` (configuration not stated), the INHIBITION is reported as 27.47%. In the case of `CC1CN(CCC(=O)NCCc2cccnc2)Cc2ccccc2O1` (configuration not stated), the INHIBITION is reported as 52.3%. `Cc1cncc(C2CCCN(C(=O)c3c[nH]c(=O)[nH]c3=O)C2)n1` (configuration not stated) showed an INHIBITION of 50.72%. Compound `CCCc1cc(=O)[nH]c(-c2ccccc2CN(C)CCC(C)C)n1` has an INHIBITION of -4.05%. `O=C(Nc1cnccn1)[C@@H]1C[C@H]2OCC[C@H]2N(Cc2ccsc2)C1` showed an INHIBITION of 59.52%. `Cc1nsc(C(=O)NCCc2ccccc2)n1` showed an INHIBITION of -7.16%. In the case of `Cc1cc(-c2cnc(N3CCSCC3)nc2-c2ccc(C)s2)on1`, the INHIBITION is reported as -48.18%. In the case of `CN(Cc1cncnc1)[C@@H]1CN(C(=O)c2ccco2)[C@@H]2CCCO[C@H]12`, the INHIBITION is reported as 8.17%. With `Cc1cccc(-c2noc(CNC(C)Cn3cc(C)cn3)n2)c1` (configuration not stated) the INHIBITION was -26.75%. Compound `NCCc1cccc(CN2CCN(c3cccc(Cl)c3)C(=O)C2)c1` has an INHIBITION of 31.35%. `Cn1cc(CN(CC2(O)CCNC2)C2CCCCC2)cn1` (configuration not stated) showed an INHIBITION of 60.64%. `COCCN(Cc1cccnc1)S(=O)(=O)c1cc(C)ccc1F` gave an INHIBITION of 37.79%. `Cc1noc(CCCC(=O)NC(C)c2ccc(Cl)s2)n1` (configuration not stated) was tested, and the INHIBITION was 15.4%. `CN(C)C(C(=O)N1CCC(CCO)CC1)c1ccccc1F` (configuration not stated) gave an INHIBITION of 57.34%. Compound `CCCN1CCN(Cc2cccc(OCC(N)=O)c2)[C@H]2CS(=O)(=O)C[C@H]21` has an INHIBITION of 64.52%.
